TEAD-YAP block – TEAD-YAP interaction inhibition. HEK-TIYL cells, TEAD-Gal4/YAP UAS-luciferase luminescence. inhibition, % at 9.12 µM. 1.4% of 640,000 active; in the data active = inhibition above about 32%;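 note: 0% = median of test compound wells and 100% = reference inhibitor wells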
MITF inh – blocks human microphthalmia-associated transcription factor | O75030 | AlphaScreen MITF homodimerization, bead proximity signal | inhibition, % at 2.6 µM | 0.91% of 650,000 active; in the data active = inhibition above about 50%;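 note: 0% = vehicle wells with protein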
Target sequence (O75030 whole entry, looked up): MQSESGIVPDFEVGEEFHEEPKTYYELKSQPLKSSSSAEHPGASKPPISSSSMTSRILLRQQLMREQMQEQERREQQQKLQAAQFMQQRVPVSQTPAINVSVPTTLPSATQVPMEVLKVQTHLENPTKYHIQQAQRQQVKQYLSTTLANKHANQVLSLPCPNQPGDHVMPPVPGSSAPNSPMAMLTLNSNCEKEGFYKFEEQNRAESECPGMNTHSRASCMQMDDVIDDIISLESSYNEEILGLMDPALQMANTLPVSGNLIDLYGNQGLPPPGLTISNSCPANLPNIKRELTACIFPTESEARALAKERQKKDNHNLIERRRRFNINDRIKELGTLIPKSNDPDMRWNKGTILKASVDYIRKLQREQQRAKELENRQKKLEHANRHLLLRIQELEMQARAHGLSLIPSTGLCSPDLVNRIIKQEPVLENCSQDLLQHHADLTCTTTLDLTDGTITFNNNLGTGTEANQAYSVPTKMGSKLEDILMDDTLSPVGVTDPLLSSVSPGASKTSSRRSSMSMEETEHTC
FBW7 activator – human FBW7 E3 ligase activation, primary screen | Q969H0 | AlphaScreen FBW7–phospho-cyclin E peptide binding, activator screen | normalized activity (activation), % at 26.1 µM | 0.13% of 650,000 active; in the data active = normalized activity above about 1.9%;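 note: purified mutant Fbw7 with reduced substrate affinity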
GPR151 ag – activates the human receptor GPR151; PathHunter beta-arrestin GPR151 cells, luminescence; AID 1508602; 1% of 650,000 active; activation, % at 11.2 µM; Q8TDV0; in the data active = activation above about 4.9%;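 note: 0% = median of compound wells and 100% = cells with positive control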
The depositor's hits bear a star. A selection: hits, their analogues and other compounds. The true share with any hit is near 3.5%.

SMILES	TEAD-YAP block	MITF inh	FBW7 activator	GPR151 ag
COc1cccc(C2C=C(c3cccc(Br)c3)Nc3ncnn32)c1 (stereo unspecified)	39.0*	24.7	0.1	1.5
CCC(=O)Nc1nc(-c2ccc(Cl)c(Cl)c2)nc2c1c(=O)oc1ccccc12	-11.2	-11.4	0.0	1.8
CC1(C)N=C(N)N=C(N)N1c1ccc(Oc2ccc(Cl)cc2)c(Cl)c1	36.6*	7.1	0.0	-0.5
CCCS(=O)(=O)N1CCN(Cc2cccnc2)CC1	1.6	46.4	-0.1	2.9
O=C(O)COc1ccc(/C=C2/NC(=O)N(Cc3ccccc3F)C2=O)cc1	-5.7	-3.5	0.0	-0.4
CC(=O)Nc1ccc(-c2nc3ccc(NC(C)=O)cc3s2)cc1	-49.9	-15.3	0.6	2.3
COc1ccc(NC(=O)/C(C#N)=C/c2ccc(-c3ccccc3C(=O)O)o2)cc1	-4.8	-8.7	0.0	-0.7
CCCCc1cc(=O)oc2c(C)c(OCc3ccccc3F)ccc12	-10.0	-8.7	0.1	-0.2
CCN(CC)c1ccc(C2NC(=O)c3ccccc3N2)cc1 (stereo unspecified)	79.2*	-4.0	0.5	1.6
CCOC(=O)C(C)Sc1nc2c(c(=O)n1-c1ccc(OCC)cc1)SCC2 (stereo unspecified)	-5.3	3.6	-0.2	2.0
Cc1cc(C)n2nc(C(=O)OCC(=O)NC(=O)NCc3ccco3)nc2n1	10.3	-6.7	-0.2	1.2
Cc1ccc(OCC(=O)Nc2ccc(-c3nc4ccc(C)cc4s3)cc2)cc1	-17.3	6.3	0.2	-0.3
Cc1ccc(Cc2c(C)nc3c(C(=O)N4CCN(c5cccc(C(F)(F)F)c5)CC4)cnn3c2C)cc1	-7.5	3.4	0.0	4.1
CCCCNCC(=O)Nc1ccccc1N1CCCCCC1	4.0	11.7	-0.2	-0.1
OCCC1CN(Cc2ccc3ncccc3c2)CCN1CCc1ccccc1 (stereo unspecified)	-12.5	-0.4	-0.1	3.0
CCOc1ccc(/C=C/C(=O)Nc2ccccc2F)cc1	90.5*	-2.0	0.2	-9.3
O=C(CCCNc1ccccc1)N/N=C/c1ccccc1O	5.8	-5.4	0.3	-1.0
CC(=O)NC1=NN(C(C)=O)C(C)(c2cccc(OC(C)=O)c2)S1 (stereo unspecified)	63.8*	0.0	0.1	1.1
O=C(c1ccccc1)N1CCN(C(=O)c2ccccc2F)CC1	5.4	10.8	-0.1	0.1
CCN1C(=O)/C(=C\c2cc(C)n(-c3ccccc3F)c2C)C(C(=O)OC)=C1C	37.9*	18.2	-0.1	-0.9
COc1ccccc1-c1nnc(Nc2nc3c(OC)cccc3s2)o1	53.4*	2.0	-0.2	0.5
Cc1ccc(-c2c3c(nc4sc(C(N)=O)c(N)c24)CCCC3)o1	5.8	55.3*	-0.2	-0.2
CCOC(=O)N1CCc2c(sc(NC(=O)c3ccccc3)c2C#N)C1	51.0*	10.5	0.3	0.9
Cc1cc(NCc2cccc(C(F)(F)F)c2)nc(Nc2ccc(N3CCOCC3)cc2)n1	47.5*	8.9	-0.4	-0.3
CCOCCOC(=O)c1ccc(NC(=O)c2ccc(C(C)(C)C)cc2)cc1	68.6*	2.6	0.3	0.2
SMILES	TEAD-YAP block	MITF inh	FBW7 activator	GPR151 ag
CCN1CCN(S(=O)(=O)c2c(C)c(C)cc(C)c2C)CC1	0.7	-1.3	0.1	-0.5
COC(=O)c1ccccc1NC(=O)CCOc1ccc(OC)cc1	32.7*	-2.2	0.0	-0.7
O=C1NC2(CCN(C(=O)c3nccc4ccccc34)CC2)Nc2ccc(Cl)cc21	77.6*	-9.2	0.0	1.1
Cc1ccc2c(c1)sc1nc(-c3ccccc3)cn12	96.3*	-20.2	2.4*	-6.5
OCCC1CN(Cc2cccc(C(F)(F)F)c2)CCN1C1CCCC1 (stereo unspecified)	-6.3	8.5	-0.1	-0.5
Cc1cccc(Nc2nc3nonc3nc2N/N=C\c2cccs2)c1C	78.7*	6.2	-1.6	2.7
CCOc1ccccc1NC(=O)CSc1nc2cc3c(cc2cc1C#N)OCCO3	52.9*	5.8	0.0	-0.9
CCCC(=O)Nc1c2c(nn1-c1ccccc1)CS(=O)C2 (stereo unspecified)	7.5	7.8	-0.1	0.9
COc1cccc(Cn2c(=O)n(CCCCC(=O)NCc3ccco3)c(=O)c3ccccc32)c1	48.1*	2.6	-0.3	-1.0
CCOC(=O)c1ccc2nc(-c3ccccc3)c(-c3ccccc3)nc2c1	7.4	9.1	0.1	0.6
Cc1nc(NCc2ccc(F)cc2)c2c(C)c(C)sc2n1	34.8*	8.4	0.1	1.0
CN(C)c1cccc(Nc2ccnc3c(-c4ccsc4)cnn23)c1	-3.4	-12.2	0.0	0.5
CC(NC(=O)CSc1ccsc1[N+](=O)[O-])c1ccccc1 (stereo unspecified)	13.4	12.0	-0.2	-0.3

Source: PubChem (The Scripps Research Institute Molecular Screening Center)
